This excerpt belongs to a sample that is enriched for hits.
ST2 IL33 inh: blocks human ST2 binding to IL-33 | inhibition, % for hits at 17 µM | AID 1259354 | AlphaLISA ST2-Fc/biotin-IL-33 interaction, 1 h | Q01638 | 78,000 tested, 2.3% active; in the data active means inhibition above about 30%
Target sequence (Q01638 whole entry, looked up): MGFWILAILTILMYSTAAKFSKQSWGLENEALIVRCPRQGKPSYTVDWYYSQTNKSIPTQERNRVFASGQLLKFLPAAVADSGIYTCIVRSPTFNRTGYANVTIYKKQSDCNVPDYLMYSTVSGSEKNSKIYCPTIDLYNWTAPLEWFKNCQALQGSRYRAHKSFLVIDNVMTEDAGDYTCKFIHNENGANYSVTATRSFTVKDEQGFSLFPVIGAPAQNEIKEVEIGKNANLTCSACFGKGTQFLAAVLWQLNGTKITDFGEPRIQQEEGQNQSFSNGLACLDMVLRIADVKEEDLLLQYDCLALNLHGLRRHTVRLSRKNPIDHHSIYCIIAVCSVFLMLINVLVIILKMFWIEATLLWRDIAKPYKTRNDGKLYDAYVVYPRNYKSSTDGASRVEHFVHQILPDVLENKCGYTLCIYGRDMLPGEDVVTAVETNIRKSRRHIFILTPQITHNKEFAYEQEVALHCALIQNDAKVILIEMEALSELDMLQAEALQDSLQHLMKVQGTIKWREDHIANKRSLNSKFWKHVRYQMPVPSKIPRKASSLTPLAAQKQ
Starred values were filed as active, the others as inactive; i = inactive; ! = not confirmed by another sample.

SMILES | ST2 IL33 inh
O=C(CCCCCN1C(=O)c2ccccc2C1=O)Nc1ccc(Cl)cc1 | i
CCN(CCNS(=O)(=O)c1ccc2c(c1)c(=O)n(C)c(=O)n2C)c1ccccc1 | i
C=CCN1CC(C(=O)N2CCc3c(cc(-c4cccc5nc(C)ccc45)c(=O)n3CC3CC3)C2)CC1=O (stereo not drawn) | i
Cc1ccc(Cl)cc1NS(=O)(=O)c1cccc2nonc12 | i
N#CC1=C(N)OC2=C(C(=O)CCC2)C1c1ccc(F)c(F)c1 (stereo not drawn) | i
COc1cc(OC)c(C=C2C(=O)OC3(CCCCC3)OC2=O)cc1Br | i
O=C(NCCCN1CCOCC1)c1ccc2c(c1)N(Cc1ccc(Cl)cc1)C(=O)CS2 | i
CC(=O)N1CCC(N2C[C@H](O)C[C@H]2c2nc(-c3ccc(C(F)(F)F)cc3)no2)CC1 | i
NCCCNc1ccc(Cl)cc1[N+](=O)[O-] | i
CCn1ccnc1C(O)c1cc(OC)c(OC)c(OC)c1 (stereo not drawn) | i
Fc1ccccc1OCCn1c2ccccc2c2ccccc21 | i
COc1ccc(C(O)=C2C(=O)C(=O)N(CCCO)C2c2ccc(N(C)C)cc2)cc1 (stereo not drawn) | i
CCCc1ccc(Oc2cn[nH]c2-c2ccc(O)c(C)c2O)cc1 | i
COc1ccccc1C(=O)Nc1cccc([N+](=O)[O-])c1 | i
CN1CCC(Cc2noc(COCc3ccccc3)n2)CC1 | i
O=C1C(=Cc2ccc(-c3ccc([N+](=O)[O-])cc3Cl)o2)C(=O)c2ccccc21 | i
O=C1C2C3c4ccccc4C(c4ccccc43)C2C(=O)N1c1ccc2c(c1)OCO2 (stereo not drawn) | i
N#CC1=C2SCN(c3ccc(F)cc3)CN2C(=O)CC1c1ccccc1 (stereo not drawn) | i
COc1ccc2oc(C(=O)c3ccccc3)c(N)c2c1 | 35%*
O=c1cc[nH]c2ccc([N+](=O)[O-])cc12 | i
O=c1[nH]c(SCc2nc3ccc([N+](=O)[O-])cc3[nH]2)nc2ccccc12 | i
C/C(=C\C(=O)c1ccc(Cl)cc1)Nc1ccccc1O | 30%*
CC(=O)N(CN1C(=O)c2ccc(Br)cc2C1=O)c1ccc(OCc2ccccc2)cc1 | i
CC(=O)Nc1cccc(N(C)C)c1 | i
O=C(O)c1cc(-c2ccc(Br)cc2)nc2ccc(Cl)cc12 | i
SMILES | ST2 IL33 inh
CC(Sc1nc2c(c(=O)n1-c1ccc(F)cc1)SCC2)c1ccccc1 (stereo not drawn) | i
COc1ccc(CN2CCCC(CNC(=O)c3ccc(-c4ccccc4)cc3)C2)cc1O (stereo not drawn) | i
CCOc1ccccc1/C=C1/SC(N2CCCCC2)=NC1=O | i
Cc1ccccc1-n1nc([N+](=O)[O-])c(=NCc2ccc3c(c2)OCO3)n1O | i
Cc1ccc(-c2nc3n(n2)C(=O)CC(c2cccc([N+](=O)[O-])c2)S3)cc1 (stereo not drawn) | i
Cc1cnc(C)c(N2CCC3(CCCO3)CC2)n1 | i
Cc1ccc(O)c(CCc2ccc(O)c(S(=O)(=O)O)c2)n1 | i
CN(C)CCCN1C(=O)C(O)=C(C(=O)c2cccs2)C1c1cccnc1 (stereo not drawn) | i
COc1cccc(OCC(O)CN2CCOCC2)c1 (stereo not drawn) | i
O=C(NCc1ccco1)c1cc(-c2ccc(Cl)c(Cl)c2)on1 | i
c1ccc(C2(c3ccccc3)OC(c3cccnc3)Nc3ccccc32)cc1 (stereo not drawn) | 35%*
Cc1ccc(OCCCN2CCCCC2)c([N+](=O)[O-])c1 | i
Cc1ccc(-n2c(=O)c3c4c(sc3n(CC(=O)NCc3ccco3)c2=O)CCC4)cc1C | i
O=C1C(=Cc2ccc(Br)o2)C(=O)c2ccccc21 | 52%*
CCOc1ccc(Br)cc1/C=C(\C#N)c1nc2ccccc2[nH]1 | i
Cn1c(=O)c2c(SCC(N)=O)nc(-c3cccs3)nc2n(C)c1=O | i
COc1ccccc1NC(=O)c1ccc(F)cc1 | i
COc1cccc(-c2ccccc2NC(=O)C2CCN(Cc3ccc4nonc4c3)CC2)c1 | i
COc1cccc(NC(=O)c2ccccc2-c2ccccc2C(=O)O)c1 | i
COC(=O)C1=C(N)OC2=C(C(=O)CC(c3ccccc3)C2)C1c1cccc(Cl)c1 (stereo not drawn) | i
Cc1cccc(-c2cn(CCCn3nnc4ccccc43)nn2)n1 | i
COc1ccc2[nH]c3c(c2c1)CCn1c-3nc2sc3c(c2c1=N)CCCC3 | 34%*
COc1cc(NCC2(c3ccccc3)CCN(C)CC2)ncn1 | 31%*
COc1ccc(C2(CNC(=O)c3ccccc3Cl)CCOCC2)cc1 | i
O=C(Nc1ccccc1[N+](=O)[O-])c1cnc2n(c1=O)CCS2 | i
SMILES | ST2 IL33 inh
O=C1CCN(c2ccccc2C(=O)Nc2cnc3n2CCCC3)C(=O)N1 | i
COc1ccc(OC)c(/C=C2\N=C(c3ccc(OC)c([N+](=O)[O-])c3)OC2=O)c1 | i
CC(=O)N(c1ccc2oc3c(c2c1)CCCC3)S(=O)(=O)c1cc([N+](=O)[O-])ccc1C | i
O=C(NC1CCCCC1)O[C@@H]1CO[C@H]2[C@@H]1OC[C@@H]2n1nnnc1-c1ccccc1 | 39%*
O=C(NCCNc1ccc(Cl)cc1[N+](=O)[O-])c1ccc(Br)o1 | i
COc1ccc2cc3cc(C(=O)Nc4ccc(OC)c(Cl)c4)oc3nc2c1 | 31%*
Cc1ccc2c(c1)c1c(n2CCC#N)C(=O)CCC1 | i
Cc1ccc(-c2cc(CN3CCCC(N4CCCC4=O)C3)on2)cc1 (stereo not drawn) | i
Cc1ccc(NC(=O)CSCc2n[nH]c(=O)[nH]2)c(C)c1 | i
O=C(C(Cl)Cl)N1CCN(c2ccc([N+](=O)[O-])cc2)CC1 | i
N#C/C(=C\c1ccc(-c2ccccc2)o1)C(=O)Nc1cccc2ncccc12 | 40%*
Cc1c(C)n(CC(O)CNc2ccc(Br)cc2)c2ccccc12 (stereo not drawn) | 31%*
CC(C)(C)c1ccc(OCC(O)CN2CCN(Cc3ccc4c(c3)OCO4)CC2)cc1 (stereo not drawn) | i
CNC(=O)c1ccc(C)c([N+](=O)[O-])c1 | i
CC1=C(C(=O)Nc2ccccn2)C(c2cccc([N+](=O)[O-])c2)C2=C(CCCC2=O)N1 (stereo not drawn) | i
CC1CCCN(c2nc3nonc3nc2Nc2ccc3c(c2)OCO3)C1 (stereo not drawn) | i
CC(C)COc1ccc2c(c1)c1c3c(nccn32)CCC1 | 38%*
CCCOC(=O)C1=C(C)NC2=C(C(=O)C(C(=O)OC)C(C)C2)C1c1cccc(OC)c1OC (stereo not drawn) | i
CCc1nc2oc(C(=O)c3ccc(Cl)cc3)c(N)c2c2c1COC(C)(C)C2 | i
CCOC(=O)Nc1ccncc1[N+](=O)[O-] | i
CNC(=O)CN1C(=O)/C(=C\c2ccc(C(F)(F)F)cc2)Sc2ccccc21 | i
COc1cc(C=Nc2ccc(Nc3ccccc3)cc2)c([N+](=O)[O-])cc1OC | 57%*
CCCCC(=O)N1c2ccccc2NC2=C(C(=O)CC(C)(C)C2)C1c1ccc2c(c1)OCO2 (stereo not drawn) | i
O=C1c2ccccc2C(=O)N1CC(O)COc1ccccc1 (stereo not drawn) | i
N[C@H](CCC(=O)NCS(=O)(=O)O)C(=O)O | 85%*
CCC(=O)OCCNc1cc(C)c2noc3c2c1C(=O)c1ccccc1-3 | 33%*
CC(=O)Nc1ccc(S(=O)(=O)N(CC2C(C)C=C(C)CC2C)C2CCCCC2)cc1 (stereo not drawn) | 32%*
O=C(CCN1C(=O)c2cccc([N+](=O)[O-])c2C1=O)Nc1ccc(F)cc1 | i
Cc1ccc(-c2nnc3s/c(=C\c4ccc(C)o4)c(=O)n23)cc1 | i

Compound activity (PubChem)
